The results in this text go back to PubChem BioAssay (NCATS).

One test deals with ICS. Kind of test: qHTS profiling for inhibitors of Plasmodium falciparum proliferation (AID 504749). Further: potency means the concentration at half of the fitted maximal effect. Particulars: P. falciparum in erythrocytes, SYBR Green DNA, 72 h; series mostly up to 28.7 µM. The essentials:
(§1)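 Parasite proliferation within erythrocytes, 72 h exposure. Endpoint: SYBR Green I fluorescence after overnight lysis at room temperature. Controls: 0.29 uM artemisinin, DMSO.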

The subject of a further test is JCK. Described as above. The conditions noted are these: P. falciparum in erythrocytes, SYBR Green DNA, 72 h; series mostly up to 28.7 µM. In short, it runs like this: as §1
The test system of another test is PC49. Described as above. Particulars: P. falciparum in erythrocytes, SYBR Green DNA, 72 h; series mostly up to 28.7 µM. The essentials:
as §1

The test system of another test is W2. The test is described as above. Particulars: P. falciparum in erythrocytes, SYBR Green DNA, 72 h; series mostly up to 28.7 µM. The essentials:
as §1

The next test has as its system N140. The test is described as above. Particulars: P. falciparum in erythrocytes, SYBR Green DNA, 72 h; series mostly up to 28.7 µM. The essentials:
as §1

The test system of another test is P93_24. The description is as above. Particulars: P. falciparum in erythrocytes, SYBR Green DNA, 72 h; series mostly up to 28.7 µM. The essentials: as §1
For another test, the system named is PC15. Described as above. Particulars: P. falciparum in erythrocytes, SYBR Green DNA, 72 h; series mostly up to 28.7 µM. In short, it runs like this:
as §1

A further test concerns TAB109. The description is as above. The conditions noted are these: P. falciparum in erythrocytes, SYBR Green DNA, 72 h; series mostly up to 28.7 µM. In short, it runs like this: as §1
The next test relates to KB-3-1. Kind of test: Cytotoxic Profiling of Annotated Libraries Using Quantitative High-Throughput Screening (AID 1296008). Further: on the % scale 0 is the no-effect control and ±100 the full control effect. The conditions noted are these: Five cell lines viability, CellTiter-Glo ATP luminescence, 48-72 h; max response: hits give low values. In short, it runs like this: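 Compounds were pin-transferred onto cells and incubated 48 or 72 hr at 37 degree Celsius, 95% humidity. CellTiter-Glo was added, plates sat 10 min at room temperature, then ATP-coupled luminescence was imaged as the viability read-out.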
On the technique in general: In ATP-based viability assays light output follows the ATP content of the culture.

The test system of another test is P94_40. In words: qHTS profiling for inhibitors of Plasmodium falciparum proliferation (AID 504749). Further: potency means the concentration at half of the fitted maximal effect. The conditions noted are these: P. falciparum in erythrocytes, SYBR Green DNA, 72 h; series mostly up to 28.7 µM. The essentials:
as §1
For orientation: Quantitative high-throughput screening tests each substance at several concentrations.

The subject of another test is PAD. The test is described as above. Particulars: P. falciparum in erythrocytes, SYBR Green DNA, 72 h; series mostly up to 28.7 µM. The essentials: as §1
The subject of a further test is PC26. Described as above. Particulars: P. falciparum in erythrocytes, SYBR Green DNA, 72 h; series mostly up to 28.7 µM. The essentials:
as §1

For the next test, the system named is SC27B. The test is described as above. The conditions noted are these: P. falciparum in erythrocytes, SYBR Green DNA, 72 h; series mostly up to 28.7 µM. In short, it runs like this:
as §1

For the next test, the system named is TAB165. Described as above. Particulars: P. falciparum in erythrocytes, SYBR Green DNA, 72 h; series mostly up to 28.7 µM. In short, it runs like this: as §1
The next test concerns TAB113. The description is as above. The conditions noted are these: P. falciparum in erythrocytes, SYBR Green DNA, 72 h; series mostly up to 28.7 µM. In short, it runs like this:
as §1

Where “and” joins values, the source holds several entries; their conditions need not be identical. Identical values can stand only once. Results filed as inconclusive are left out. Calls of active or inactive are those of the source. The call rests on the fitted dose curve; in most records, active means well fitted inhibition curve with a large enough effect; inconclusive means small, poorly fitted or top-dose-only effect; inactive means flat fitted curve, though single readings scatter.
Further: nearly all actives have a fitted effect of over 60% in size.

`N[C@@H](Cc1cc(I)c(Oc2ccc(O)c(I)c2)c(I)c1)C(=O)O`: the figures for the Potency in the test with ICS and in the test on W2 were 11.2 µM (active) and 9.53 µM (active), respectively. The Potency result in the test with JCK and in the test with PC49 was “inactive” throughout.

Regarding `O=P(O)(O)OP(=O)(O)O`, the Potency in the test on N140 was 8.91 µM (active); with W2, 13.5 µM (active). The Potency entry in the test on P93_24, with PC15, in the test on PC49 and with TAB109 was “inactive” throughout. Also, the max response in the test with KB-3-1 was -8.71% (inactive).

In the case of `CCCCC/C=C\C/C=C\C/C=C\CCCCC(=O)O`, the Potency result with JCK, in the test on N140, in the test on P93_24, in the test with P94_40, in the test on PAD and with PC15 was “inactive” throughout. Also, the Potency entry in the test on PC26, in the test on PC49, in the test with SC27B, with TAB109, in the test with TAB165 and with W2 was “inactive” each time. In the test on KB-3-1, the max response was -2.17% (inactive).

For `CC(C)NCC(O)COc1ccccc1-n1cccc1` (configuration not stated), the Potency entry with JCK, in the test with N140, in the test on P93_24, in the test with P94_40, in the test on PAD and in the test on PC26 was “inactive” throughout. The Potency result in the test on PC49, in the test on SC27B, with TAB113 and in the test on TAB165 was “inactive” each time. For the same molecule, the max response in the test with KB-3-1 is 24.4% (inactive).

As to `COc1ccc2c(=O)c(C)c(-c3ccccc3)oc2c1CN(C)C`, the Potency entry with JCK, in the test on PAD, with PC15, with PC26, in the test with PC49 and with SC27B was “inactive” each time. Moreover, the Potency entry with TAB109, in the test with TAB113 and with TAB165 was “inactive” throughout. The Potency in the test with W2 is 6.75 µM (active). Also, the max response in the test on KB-3-1 was 2.73% (inactive).

On to `CN1C(C(=O)Nc2ccccn2)C(=O)c2sc(Cl)cc2S1(=O)=O` (configuration not stated), for which the Potency entry with JCK, in the test with N140, in the test on P93_24, in the test with P94_40, in the test on PAD and in the test on PC15 was “inactive” throughout. The Potency entry with PC49, with SC27B, with TAB109, with TAB113, in the test with TAB165 and with W2 was “inactive” each time. The max response in the test with KB-3-1 is 5.88% (inactive).

For `CC/C=C\C/C=C\C/C=C\CCCCCCCC(=O)O`, the Potency entry in the test with JCK, in the test on N140, in the test with P93_24, in the test with P94_40, with PC15 and with PC49 was “inactive” each time. Moreover, the Potency result with SC27B, in the test with TAB109, in the test on TAB113 and in the test on W2 was “inactive” throughout. In the test on KB-3-1, the max response was -1.86% (inactive).

As to `O=c1n(CC2CO2)c(=O)n(CC2CO2)c(=O)n1CC1CO1` (configuration not stated), the Potency result in the test with JCK, with N140, in the test on PC15, with PC26, with PC49 and with SC27B was “inactive” throughout. Moreover, in the test with TAB113, the Potency result is “inactive”. The max response in the test with KB-3-1 is 23% (inactive).

Turning to `O=C(CCCN1CCC(C(=O)c2ccc(F)cc2)CC1)c1ccc(F)cc1`, the Potency result with JCK, in the test on N140, with P93_24, in the test on P94_40, with PAD and in the test with SC27B was “inactive” each time. Moreover, in the test with TAB113, the Potency entry is “inactive”. For the same molecule, in the test with W2, the Potency was 3.79 µM (active). Moreover, the max response in the test on KB-3-1 was 33.7% (inactive).

Regarding `C(=C\c1ccncc1)/c1ccccc1`, the Potency result in the test on JCK, in the test with N140, in the test with P94_40, in the test on PAD, with PC15 and in the test with PC26 was “inactive” throughout. The Potency result with PC49, with SC27B, in the test on TAB109, in the test on TAB113, in the test on TAB165 and in the test with W2 was “inactive” in each case. Also, the max response in the test with KB-3-1 is 1.91% (inactive) and -0.505% (inactive).

For `Oc1ccc(Cl)c2c1CCC2`, the Potency result with JCK, in the test with N140, with P93_24, with P94_40, with PAD and in the test on PC15 was “inactive” throughout. The Potency entry with PC26, in the test with PC49, in the test with SC27B, in the test with TAB109, with TAB113 and in the test on TAB165 was “inactive” each time. Also, the Potency result in the test with W2 was “inactive”. Besides, in the test with KB-3-1, the max response is -14.4% (inactive).

As to `O=C(O)CCC/C=C\C[C@@H]1[C@@H](/C=C/[C@@H](O)COc2cccc(C(F)(F)F)c2)[C@H](O)C[C@@H]1O`, the Potency entry in the test with JCK, in the test on P93_24, with PAD, in the test with PC15, in the test on PC49 and in the test with SC27B was “inactive” each time. Moreover, the Potency result in the test on TAB109, in the test on TAB113 and in the test on TAB165 was “inactive” in each case. Moreover, the max response in the test on KB-3-1 is -14.2% (inactive).

In the case of `O=C(O)CCC/C=C\C[C@@H]1[C@@H](/C=C/[C@@H](O)COc2cccc(Cl)c2)[C@H](O)C[C@@H]1O`, the Potency result with JCK, with N140, in the test on P93_24, in the test with P94_40, in the test with PAD and with PC15 was “inactive” in each case. Further, the Potency entry in the test on PC26, with PC49, in the test with SC27B, with TAB109, with TAB113 and in the test with TAB165 was “inactive” each time. In addition, the Potency entry in the test with W2 is “inactive”. In addition, in the test on KB-3-1, the max response is -2.7% (inactive).

`CCN(CC)CCC(=O)N1c2ccccc2Sc2ccc(C(F)(F)F)cc21`: the Potency result in the test on JCK, in the test on N140, in the test with P94_40, in the test with PAD, with PC49 and with SC27B was “inactive” in each case. For the same molecule, the Potency entry in the test on TAB113 and with TAB165 was “inactive” throughout. Further, the Potency in the test with W2 was 5.36 µM (active). Besides, the max response in the test on KB-3-1 was 2.13% (inactive).

Take `NC(N)=O`: the Potency entry with ICS, with JCK, with N140, with P93_24, with P94_40 and with PAD was “inactive” each time. Moreover, the Potency result in the test on PC15, in the test on PC26, in the test on PC49, in the test on SC27B, with TAB109 and in the test with TAB113 was “inactive” each time. The Potency result in the test with TAB165 and in the test with W2 was “inactive” throughout.
